Laboratory results from PubChem BioAssay AID1159580 (chemical genetic matrix, 2015).
Where “and” joins values, the source holds several entries; their conditions need not be identical. Equal values may be shown once. About 2,000 (36%) of roughly 5,500 compounds were called active. Roughly 18% stayed inconclusive and do not appear here. No stated cut-off is given here; in the data, active means normalized growth mostly below about 0.91 (no sharp cut-off); inconclusive means no clear call, values can overlap the other calls; inactive means mostly above about 0.92. The list shows a part of the results.

Test: chemical genetic growth profiling, strain panel (AID 1159580);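 further: tested at 20 µM; growth read once vehicle control cultures reached saturation at 30 °C; 1 = growth at the plate median or of vehicle wells; lower values mean less growth of the strain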
Settings: S. cerevisiae deletion strains, growth OD

Measured: normalized growth

CC(=O)N[C@@H](CCC(=O)O)C(=O)O
inactive: locus YAL021C, strain ccr4, hits give low values 1.03 | locus YAL026C, strain drs2, hits give low values 1.03 | locus YAL030W, strain snc1, hits give low values 1.01 | locus YBL061C, strain skt5, hits give low values 1.03 | locus YBR009C, strain hhf1, hits give low values 0.994 | locus YBR021W, strain FUR4, hits give low values 1.01 | locus YBR023C, strain chs3, hits give low values 1.03 | locus YBR171W, strain sec66, hits give low values 1.03 | locus YBR229C, strain ROT2, hits give low values 1 | locus YBR231C, strain swc5, hits give low values 1.02 | locus YBR279W, strain paf1, hits give low values 1.02 | locus YCL011C, strain gbp2, hits give low values 1.02 | locus YCL016C, strain dcc1, hits give low values 1.03 | locus YCL029C, strain bik1, hits give low values 1.02 | locus YCL069W, strain vba3, hits give low values 1.02 | locus YCR088W, strain abp1, hits give low values 1.02 | locus YDL005C, strain med2, hits give low values 1.02 | locus YDL035C, strain GPR1, hits give low values 1.01 | locus YDL040C, strain nat1, hits give low values 1.01 | locus YDL074C, strain BRE1, hits give low values 1.02 | locus YDL101C, strain DUN1, hits give low values 1.01 | locus YDL134C, strain PPH21, hits give low values 1.01 | locus YDL185W, strain tfp1, hits give low values 1 | locus YDL192W, strain arf1, hits give low values 1.01 | locus YDR001C, strain nth1, hits give low values 1.02 | locus YDR069C, strain doa4, hits give low values 1.03 | locus YDR101C, strain arx1, hits give low values 1.02 | locus YDR137W, strain rgp1, hits give low values 1.04 | locus YDR150W, strain NUM1, hits give low values 0.99 | locus YDR159W, strain sac3, hits give low values 1.01 | locus YDR162C, strain NBP2, hits give low values 1.01 | locus YDR195W, strain ref2 1.02 | locus YDR297W, strain sur2, hits give low values 1.02 | locus YDR318W, strain mcm21, hits give low values 1.03 | locus YDR334W, strain swr1, hits give low values 1.02 | locus YDR335W, strain msn5, hits give low values 1.02 | locus YDR388W, hits give low values 1.01 | locus YDR392W, strain spt3, hits give low values 1.05 | locus YDR502C, strain sam2, hits give low values 1.01 | locus YEL003W, strain gim4, hits give low values 1.01 | locus YEL037C, strain rad23, hits give low values 1.02 | locus YEL061C, strain CIN8 (second series), hits give low values 1.02 | locus YEL061C, strain CIN8, hits give low values 1.01 | locus YER015W, strain faa2, hits give low values 1.02 | locus YER016W, strain bim1, hits give low values 1.03 | locus YER110C, hits give low values 1.01 | locus YER111C, strain swi4, hits give low values 1.02 | locus YER155C, strain BEM2 (second series), hits give low values 1.01 | locus YER155C, strain BEM2, hits give low values 1.01 | locus YER167W, strain BCK2, hits give low values 1.01 | locus YFR010W, strain ubp6, hits give low values 1.01 | locus YGL078C, strain dbp3, hits give low values 0.996 | locus YGL086W, strain mad1, hits give low values 0.986 | locus YGL167C, strain pmr1, hits give low values 1.02 | locus YGL173C, strain kem1, hits give low values 1.01 | locus YGL227W, strain vid30, hits give low values 1.02 | locus YGL240W, strain doc1, hits give low values 1.01 | locus YGL248W, strain PDE1, hits give low values 1 | locus YGL253W, strain hxk2, hits give low values 1.04 | locus YGR078C, strain PAC10, hits give low values 0.999 | locus YGR135W, strain pre9, hits give low values 1.01 | locus YGR252W, strain gcn5, hits give low values 0.974 | locus YHR013C, strain ard1, hits give low values 1.06 | locus YHR027C, strain rpn1, hits give low values 1.02 | locus YHR030C, strain SLT2, hits give low values 1 and 0.981 | locus YHR079C, strain IRE1 (second series), hits give low values 1.02 | locus YHR079C, strain IRE1, hits give low values 0.981 | locus YHR094C, strain hxt1, hits give low values 1.01 | locus YHR129C, strain ARP1, hits give low values 1 | locus YHR142W, strain chs7, hits give low values 1.05 | locus YHR200W, strain rpn10, hits give low values 1 | locus YIL066C, strain RNR3, hits give low values 1.01 | locus YIL073C, strain SPO22, hits give low values 1.06 | locus YIL125W, strain kgd1, hits give low values 1 | locus YIR030C, strain dcg1, hits give low values 1.01 | locus YJL092W, strain hpr5, hits give low values 1.02 | locus YJL095W, strain BCK1 (second series), hits give low values 1.03 | locus YJL095W, strain BCK1, hits give low values 1.01 and 0.983 | locus YJL115W, strain asf1, hits give low values 1.01 | locus YJL129C, strain trk1, hits give low values 1.04 | locus YJL134W, strain LCB3, hits give low values 1.01 | locus YJL154C, strain vps35, hits give low values 1.02 | locus YJL164C, strain tpk1, hits give low values 1.01 | locus YJL166W, strain qcr8, hits give low values 1 | locus YJL168C, strain set2, hits give low values 1.01 | locus YJL187C, strain SWE1 (second series), hits give low values 1.01 | locus YJL187C, strain SWE1, hits give low values 1.03 | locus YJR043C, strain POL32, hits give low values 0.999 | locus YJR066W, strain TOR1, hits give low values 0.909
